{
  "source": "PubChem BioAssay AID488896",
  "about": "(Broad Institute, 2010)",
  "note": "In all, about 320,000 compounds went through this assay and about 3,100 (0.97%) were called active.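 Rule for the calls: active = mean replicate inhibition of at least 70% and a set share of replicates each scoring 70 or more; inconclusive = meets just one of the two criteria; inactive = fails both criteria.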 Only a selection was taken, and actives are over-represented in it overall.",
  "data": [
    {"target": "Scavenger receptor class B member 1 (Mus musculus) (UniProt Q61009)", "sequence (Q61009 whole entry, looked up)": "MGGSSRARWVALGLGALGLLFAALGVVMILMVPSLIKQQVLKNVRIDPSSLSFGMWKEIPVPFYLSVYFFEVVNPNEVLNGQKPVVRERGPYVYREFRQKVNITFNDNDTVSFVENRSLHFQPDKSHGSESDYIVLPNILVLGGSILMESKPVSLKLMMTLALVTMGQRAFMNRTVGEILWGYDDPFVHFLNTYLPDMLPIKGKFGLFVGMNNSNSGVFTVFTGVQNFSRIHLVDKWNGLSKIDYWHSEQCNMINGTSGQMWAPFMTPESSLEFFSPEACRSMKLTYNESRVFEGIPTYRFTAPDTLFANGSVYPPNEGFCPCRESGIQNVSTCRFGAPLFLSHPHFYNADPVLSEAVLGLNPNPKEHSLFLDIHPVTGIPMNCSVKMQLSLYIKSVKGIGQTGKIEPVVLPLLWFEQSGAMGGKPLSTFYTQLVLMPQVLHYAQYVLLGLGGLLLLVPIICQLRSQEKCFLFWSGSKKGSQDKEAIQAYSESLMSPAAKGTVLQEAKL", "experiment": "inhibitors of SR-BI mediated HDL lipid uptake, primary screen, ldlA[mSR-BI] cells, fluorescence, single point (AID 488896);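 note: 0% = median of neutral control wells and 100% = median of positive control wells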", "settings": "ldlA[mSR-BI] CHO cells, DiI-HDL uptake fluorescence, 3 h; at 12.5 µM; hits give high values", "values": [
      {"molecule": "CCCCCCC(=O)Nc1nc(C)c(-c2csc(Nc3cccc(OC)c3)n2)s1", "inhibition": "87.2% (active)"},
      {"molecule": "O=C(Nc1ccc(N2CCOCC2)cc1)c1cccc(S(=O)(=O)N2CCOCC2)c1", "inhibition": "65.7% (inactive)"},
      {"molecule": "Cc1cccc(NC(=O)c2sc3nc4c(c(-c5ccco5)c3c2N)CCC4)c1", "inhibition": "77.8% (active)"},
      {"molecule": "Cc1ccc(S(=O)(=O)N2CCN(C(=O)COC(=O)/C=C/c3cccc(Cl)c3)CC2)c(C)c1", "inhibition": "-11.6% (inactive)"},
      {"molecule": "O=C(OCCOc1ccccc1F)c1cc(S(=O)(=O)N2CCOCC2)ccc1F", "inhibition": "12.6% (inactive)"},
      {"molecule": "O=C(CCCCCCCC(=O)N1CCCCC1)N1CCCCC1", "inhibition": "-7.35% (inactive)"},
      {"molecule": "O=C(CCC(=O)N1CCN(S(=O)(=O)c2ccc(Cl)cc2)CC1)NCc1cccc(C(F)(F)F)c1", "inhibition": "-6.5% (inactive)"},
      {"molecule": "COc1ccc(N2CCC(CNC(=S)Nc3c(C)cccc3C)C2)cc1", "note": "(configuration not stated)", "inhibition": "80.7% (active)"},
      {"molecule": "CC(C)(C)OC(=O)NNc1c2ccccc2nc2ccccc12", "inhibition": "23.2% (inactive)"},
      {"molecule": "CC1C(C)N(C(=O)CCl)c2ccccc2N1C(=O)CCl", "note": "(configuration not stated)", "inhibition": "-12% (inactive)"},
      {"molecule": "O=C(c1cc(-c2ccc(Cl)s2)nc2ccccc12)N1CCOCC1", "inhibition": "19.5% (inactive)"},
      {"molecule": "COCC(=O)N(C)[C@H]1C[C@H]2c3cc(Oc4ccccc4C)ccc3CCN2C(=O)[C@H]1[C@H](C)O", "inhibition": "5.04% (inactive)"},
      {"molecule": "Cc1ccc(C)c(OCC(=O)N2CCN(C(=O)c3ccco3)CC2)c1", "inhibition": "-10.6% (inactive)"},
      {"molecule": "CCC(C(=O)OCC(=O)Nc1c(Cl)cc(Cl)cc1Cl)c1ccccc1", "note": "(configuration not stated)", "inhibition": "-13.8% (inactive)"},
      {"molecule": "O=C(O)c1ccc(NN=CC2=C(N3CCOCC3)/C(=C/c3ccccc3)CC2)cc1", "inhibition": "-13% (inactive)"},
      {"molecule": "CCOc1ccc(N/C=C/C(=O)c2ccccc2)cc1", "inhibition": "-1.21% (inactive)"},
      {"molecule": "COc1cc(CN2CCC(C(N)=O)CC2)ccc1OCc1ccccc1", "inhibition": "-14.9% (inactive)"},
      {"molecule": "CC(=O)Oc1ccc(OC(C)=O)c2c1C1C=CC2CC1", "inhibition": "-21.7% (inactive)"},
      {"molecule": "N#C/C(=C\\c1ccccc1C(F)(F)F)C(=O)Nc1ccccc1F", "inhibition": "-32.2% (inactive)"},
      {"molecule": "O=C1NCC(Nc2ccccc2)C(=O)N1", "note": "(configuration not stated)", "inhibition": "-24.4% (inactive)"},
      {"molecule": "CN(C)c1ccc(CSc2ccccc2)cc1", "inhibition": "-8.91% (inactive)"},
      {"molecule": "Cc1ccc(S(=O)(=O)N2CCN(C(=O)c3cc(S(=O)(=O)N4CCOCC4)ccc3F)CC2)cc1", "inhibition": "-4.26% (inactive)"},
      {"molecule": "O=C(O)c1ccc(S(=O)(=O)c2ccccc2)s1", "inhibition": "-1.03% (inactive)"},
      {"molecule": "O=C(NCC1CCCO1)c1cc2c([nH]c3ccccc32)c(-c2ccc(F)cc2)n1", "note": "(configuration not stated)", "inhibition": "64.1% (inactive)"},
      {"molecule": "O=C(CNC(=O)c1cccnc1)N/N=C/c1cccnc1", "inhibition": "-11% (inactive)"},
      {"molecule": "Cc1ccc(C)c(S(=O)(=O)N(C)c2ccc(OC(=O)C3CCN(C(=O)c4ccc(F)cc4)CC3)cc2)c1", "inhibition": "12.3% (inactive)"},
      {"molecule": "COc1ccc(-c2nc3c(s2)CCc2onc(-c4ccc(Br)cc4)c2-3)cc1", "inhibition": "58.7% (inactive)"},
      {"molecule": "COc1ccc(OC)c(NC(=O)c2cccc(S(=O)(=O)N3CCN(C(C)=O)CC3)c2)c1", "inhibition": "10.1% (inactive)"},
      {"molecule": "Cc1ncc(CO)c(/C=N/NC(=O)c2cccc(S(=O)(=O)N3CCCC3)c2)c1O", "inhibition": "84.8% (active)"},
      {"molecule": "CCOc1cc(C=NNC(=O)CCCC(=O)NN=Cc2ccc(O)c(OCC)c2)ccc1O", "inhibition": "7.36% (inactive)"},
      {"molecule": "COc1cc(/C=N/NC(=O)Nc2ccccc2)ccc1OCCOc1ccccc1C", "inhibition": "71.4% (active)"},
      {"molecule": "COC1=NC2=NCCN2C(OC)=N1", "inhibition": "-7.98% (inactive)"},
      {"molecule": "N#CCc1c[nH]c2ccc([N+](=O)[O-])cc12", "inhibition": "-13.4% (inactive)"},
      {"molecule": "O=C1C=C(NS(=O)(=O)c2ccccc2)C(=O)c2ccccc21", "inhibition": "-17.2% (inactive)"},
      {"molecule": "CC12CCCCC1=CC(=O)CC2", "note": "(configuration not stated)", "inhibition": "-0.111% (inactive)"},
      {"molecule": "COc1cc(C(=O)NNC(=O)c2ccc(S(=O)(=O)N3CCCCC3)cc2)cc(OC)c1OC", "inhibition": "-0.571% (inactive)"},
      {"molecule": "O=C(Nc1ccn(CCCNCc2ccc3[nH]ccc3c2)c(=O)n1)OCc1ccccc1", "inhibition": "14.3% (inactive)"},
      {"molecule": "CC1CN(Cc2ccccc2)C(=S)NC1=O", "note": "(configuration not stated)", "inhibition": "-4.96% (inactive)"},
      {"molecule": "NC(=O)C1(N2CCCC2)CCN(Cc2ccccc2)CC1", "inhibition": "-9.32% (inactive)"},
      {"molecule": "CN(C(=O)COc1ccccc1)c1nnc(-c2ccncc2)s1", "inhibition": "70.2% (active)"},
      {"molecule": "COc1ccc2sc(-c3ccc(N(C)C)cc3)c(-c3ccc4cc[nH]c4c3)c2c1", "inhibition": "85% (active)"},
      {"molecule": "O=C(NCc1ccco1)c1ccc(Cn2c(=O)c3sccc3n(Cc3ccc(F)cc3)c2=O)cc1", "inhibition": "28.8% (inactive)"},
      {"molecule": "Oc1c(Cl)cc(Cl)c(Cl)c1Cc1c(O)c(Cl)cc(Cl)c1Cl", "inhibition": "78.2% (active)"},
      {"molecule": "COc1ccc(C(=O)Nc2ccc(C3(C#N)CCCC3)cc2)cc1OC", "inhibition": "82% (active)"},
      {"molecule": "COc1ccc2sc(-c3ccc(S(C)(=O)=O)cc3)c(-c3ccc(C(N)=O)cc3)c2c1", "inhibition": "54.1% (inactive)"},
      {"molecule": "CC(=O)OCC1(O)CC23CCC4c5ccoc5CCC4(C)C2CCC1C3", "note": "(configuration not stated)", "inhibition": "30.4% (inactive)"},
      {"molecule": "CC1(C)N=C(N)NC(Nc2ccc(Cl)cc2)=N1", "inhibition": "-10.1% (inactive)"},
      {"molecule": "COC(=O)CC(CC(=O)OC)n1cccc1", "inhibition": "-7.62% (inactive)"},
      {"molecule": "Cc1ccc(C)c(NC(=O)CN(C)C(=O)COc2ccc3ccccc3c2)c1", "inhibition": "2.83% (inactive)"},
      {"molecule": "O=C(O)c1ccccc1-c1ccccc1C(=O)Nc1nccs1", "inhibition": "-17.5% (inactive)"},
      {"molecule": "CC(C=Cc1ccccc1)=NNS(=O)(=O)c1ccc([N+](=O)[O-])cc1", "inhibition": "-6.47% (inactive)"},
      {"molecule": "O=C(N/N=C/c1cc([N+](=O)[O-])ccc1O)/C(=C\\c1cccs1)NC(=O)c1ccccc1", "inhibition": "113% (active)"},
      {"molecule": "COC(=O)Cc1nc2c(N)nc(N)nc2[nH]c1=O", "inhibition": "-15.9% (inactive)"},
      {"molecule": "OCC1(CO)CC2(C1)CC(CO)(CO)C2", "inhibition": "-21.2% (inactive)"},
      {"molecule": "COc1cccc(/C=N/NC(=O)CNC(=O)c2ccc(S(=O)(=O)N3CCOCC3)cc2)c1OC", "inhibition": "8.73% (inactive)"},
      {"molecule": "CC(=O)Nc1cccc(-c2csc(Nc3cccc(C)n3)n2)c1", "inhibition": "76.4% (active)"},
      {"molecule": "COc1cccc(C=CC(=O)C=CC=Cc2ccccc2)c1", "inhibition": "-11.1% (inactive)"}
    ]}
  ]
}
